Screening data deposited in PubChem by Broad Institute.
F508del corr: CFTR F508del correction in bronchial cells; AID 720511; CFBE cells, YFP halide quenching; stimulated with forskolin plus potentiator P3; % fluorescence drop versus neutral controls; actives 0.36% (n = 350,000); activity (quench increase), % at 7.58 µM;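 active = mean added fluorescence quench of at least 8% versus neutral control, with both replicates also reaching 8%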;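 note: cells transiently co-express mutant CFTR-F508del with the halide-sensitive YFP; corrector assay measuring rescue of mutant channel to the surface after 24 h compound exposure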
CASP6 VEID inh: blocks human caspase-6 cleavage activity; purified caspase-6, Z-VEID-R110 cleavage fluorescence; inhibition, % at 12.5 µM; P55212; AID 686996; actives 0.53% (n = 350,000);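 active = mean inhibition across replicates at least about 35%, with every replicate also reaching that limit, limit read from the data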;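 note: 0% = median of neutral control wells and 100% = no fluorescence left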
Target sequence (P55212 24-179 limits assumed): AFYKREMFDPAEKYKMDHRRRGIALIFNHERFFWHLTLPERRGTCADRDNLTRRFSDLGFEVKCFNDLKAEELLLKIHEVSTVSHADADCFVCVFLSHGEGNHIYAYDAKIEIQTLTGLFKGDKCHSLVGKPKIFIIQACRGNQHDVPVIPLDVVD
Target sequence (P55212 194-293 limits assumed): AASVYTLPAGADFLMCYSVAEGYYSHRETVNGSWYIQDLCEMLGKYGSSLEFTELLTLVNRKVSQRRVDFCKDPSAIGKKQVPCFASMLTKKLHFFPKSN
HIV Env fusion: HIV envelope-mediated fusion inhibition; actives 1.1% (n = 360,000); AID 651610; inhibition, % at 12.3 µM; HeLa-JRFL Env/CEM21 cell fusion, luciferase;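 active = mean replicate inhibition score of at least 50 and every replicate individually at or above 50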;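 note: 0% = plate neutral controls and 100% = maraviroc near 300 nM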
PglD inh: blocks C. jejuni PglD acetyltransferase activity | inhibition, % at 12.5 µM | AID 602405 | actives 0.098% (n = 360,000) | purified PglD enzyme, DTNB colorimetric CoA detection; in the data active = inhibition above about 16%, passing the limit was not always enough
NSD2 inh: inhibitors of human histone methyltransferase NSD2; NSD2 peptide methylation, AlphaScreen, 120 min; inhibition, % at 12.5 µM; actives 0.54% (n = 310,000); AID 743445; in the data active = inhibition above about 50%
ALR inh: human ALR oxidase inhibition via reduced H2O2; purified ALR, DTT oxidation, H2O2 HRP-luminol luminescence; inhibition, % (test concentration not listed); actives 3.8% (n = 290,000); AID 485317;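 active = mean replicate inhibition above about 79%, with every replicate also reaching it, limit read from the data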
Target sequence (P55789 whole entry, looked up): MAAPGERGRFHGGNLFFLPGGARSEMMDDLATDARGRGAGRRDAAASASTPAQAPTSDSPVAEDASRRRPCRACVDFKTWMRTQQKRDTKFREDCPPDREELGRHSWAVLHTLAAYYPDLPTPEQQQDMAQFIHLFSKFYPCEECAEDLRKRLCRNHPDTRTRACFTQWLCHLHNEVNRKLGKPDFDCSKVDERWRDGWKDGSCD
Active calls of the source: *; . = no result given; ! = repeats disagree; [ ] = another dose, or the depositor's remark. The list is not random: actives were taken first. Their share in the collection is about 4.1%.

SMILES	F508del corr	CASP6 VEID inh	HIV Env fusion	PglD inh	NSD2 inh	ALR inh
CC(C)C#Cc1ccc2c(c1)O[C@@H](CN(C)CC1CC1)[C@@H](C)CN([C@H](C)CO)S2(=O)=O	-0.4	0.3	0.5[16.7 µM]	1.4	.	.
O=c1nc(N/N=C/c2c[nH]c3ccccc23)cn[nH]1	2.0	2.5	47.8	.	-3.0	1.3
COc1ccc(/C(C)=N/NC(=O)c2cccc(S(=O)(=O)N3CCCC3)c2)c(O)c1	9.8*	-7.9	81.6*	0.7	-3.0	6.4
COc1ccc(N2CCN(C(=O)CSc3nnc4n3C(C)(C)Cc3ccccc3-4)CC2)cc1	.	.	33.6	-1.7	6.5	34.2
Cn1c(-c2cccc([N+](=O)[O-])c2)cnc1NCc1cccc(F)c1	-0.9	-2.3	5.5	3.3	16.8	98.6*
COc1cc(NS(=O)(=O)c2ccc(NC(=O)NC3CCCCC3)cc2)nc(OC)n1	.	.	-69.7	10.8	2.8	97.8*
CC(C)(C)[S@](=O)N1Cc2cc(C(=O)N3CCCCC3)nc(-c3cccc(C4=CCCC4)c3)c2[C@@H]1CCO	0.6	-1.1	.	.	.	.
CCN1C(=O)/C(=C/C=C2/CCCN2C)OC1=S	2.6	-6.4	-11.7	.	7.0	97.9*
O=C(CSc1nc(-c2ccccc2)c(-c2ccccc2)[nH]1)N1CCN(S(=O)(=O)c2ccccc2)CC1	.	.	84.3*	-3.6	-1.4	2.0
C[C@@H]1CN([C@@H](C)CO)C(=O)c2cc(NS(=O)(=O)c3ccccc3)ccc2O[C@@H](C)CCCCO[C@H]1CN(C)C(=O)Nc1cccc2ccccc12	1.4	1.3	-0.1[16.7 µM]	2.5	.	.
Nc1nnc(SCC(=O)OCC(=O)Nc2ccc(Br)cc2)s1	-0.6	-1.6	.	-1.3	-1.9	99.2*
N#Cc1c(NC(=O)C2CC=CCC2C(=O)O)sc2c1CCCCCC2 (stereo unspecified)	.	.	14.3	-5.0	-0.8	.
O=C(Nc1cccnc1Cl)c1cc([N+](=O)[O-])ccc1Cl	-1.0	1.2	-4.8	2.7	-1.1	70.0
COc1ccccc1C#Cc1ccc2c(c1)O[C@@H](CN(C)Cc1ccncc1)[C@H](C)CN([C@H](C)CO)S2(=O)=O	2.0	0.0	52.3*[16.7 µM]	2.0	.	.
CN(C)c1ccc(/C=C(\C#N)c2ccccc2)cc1	.	.	.	-9.5	.	.
COc1cc2c(cc1OC)C(C)N(C(=O)Nc1cc(C)cc(C)c1)CC2 (stereo unspecified)	12.8*	-1.6	-238.7	-0.3	-3.0	.
Cc1ccc(S(=O)(=O)N(C)C[C@@H]2OCCCC[C@@H](C)Oc3ccc(NS(=O)(=O)c4ccc(Cl)cc4)cc3C(=O)N([C@@H](C)CO)C[C@@H]2C)cc1	8.6*	-0.8	45.5[16.7 µM]	-2.0	.	.
COc1ccc(NC(=O)Nc2ccc3c(c2)C(=O)N([C@H](C)CO)C[C@H](C)[C@@H](CN(C)S(=O)(=O)c2cn(C)cn2)OCCCC[C@@H](C)O3)cc1	0.0	.	21.3[16.7 µM]	-4.7	.	.
CCn1c(SCC(=O)NC(=O)NC(C)(C)C)nc2ccccc21	.	1.1	8.0	.	-1.1	-8.0
CCOC(=O)C1CCCN(S(=O)(=O)c2nc3nc(C)cc(C)n3n2)C1 (stereo unspecified)	0.1	37.0*	-3.2	2.6	0.8	-11.3
COc1c(C=O)c2c(c(OC)c1OC)-c1ccc(OC)c(=O)cc1C(NC(C)=O)CC2 (stereo unspecified)	11.2*	6.3	-44.6	.	0.2	.
COc1ccc(S(=O)(=O)Cc2ccc(C(=O)N3CCC(C(N)=O)CC3)o2)cc1	1.8	0.7	-146.6	4.3	.	-34.6
CO[C@H]1CN(C)C(=O)c2cc(NC(C)=O)ccc2OC[C@@H](C)N(Cc2cccnc2)C[C@H]1C	1.1	.	-10.4[16.7 µM]	7.3	.	.
O=C(CSc1nnc(-c2ccco2)o1)Nc1c(F)cccc1F	-1.8	0.6	.	-0.3	0.0	.
O=C(CN1CCN(S(=O)(=O)c2ccc(Cl)cc2)CC1)Nc1ccc(N2CCOCC2)cc1	-2.5	-3.6	0.5	6.9	20.4	-2.8
SMILES	F508del corr	CASP6 VEID inh	HIV Env fusion	PglD inh	NSD2 inh	ALR inh
O=C(Nc1ccncc1)Nc1cccc(C(F)(F)F)c1	-1.5	2.6	-4.3	-3.8	.	-3.6
COc1ccc(NC(=O)COC(=O)CNS(=O)(=O)c2ccccc2)cc1OC	14.0*	-1.4	3.3	.	-1.9	-24.2
CC(C)(C)n1ncc2c(=O)n(Cc3cccc(Cn4cnc5c(cnn5C(C)(C)C)c4=O)c3F)cnc21	2.7	0.6	92.4*	-4.0	.	-1.1
COc1ccc(NC(=O)C2Cc3c(-c4ccccc4Oc4ccccc4)ccnc3O2)cc1OC (stereo unspecified)	-0.6	.	67.4*	-4.3	-0.8	.
CC(=O)Nc1ccc(SCC(=O)N2CCN(S(=O)(=O)c3ccccc3)CC2)cc1	-2.0	2.7	18.8	1.7	-0.7	97.9*
COC(=O)c1cc(NC2c3ccccc3C(=O)N2Cc2ccco2)cc(C(=O)OC)c1 (stereo unspecified)	0.0	2.0	-91.3	-2.3	.	3.3
COc1ccc(C(=O)Nc2ccc3c(c2)C(=O)N(C)[C@@H]2CC[C@H](CC(=O)NCC4CC4)O[C@H]2CO3)cc1	.	1.0	-6.2[16.7 µM]	2.0	.	.
COc1ccc(-n2c(=O)c3c4c(sc3n3c(=S)[nH]nc23)CCCC4)cc1	-1.6	-6.1	12.5	.	4.8	95.7*
C/C(=N\OCc1cccc(C(=O)O)c1)c1ccc(Cl)cc1	.	-4.1	62.5*	3.9	.	4.1
C[C@@H]1CCCCO[C@H](CN(C)S(=O)(=O)c2cccs2)[C@@H](C)CN([C@@H](C)CO)C(=O)c2cc(NS(=O)(=O)c3cccs3)ccc2O1	-1.1	-1.3	.	.	.	.
CO[C@@H]1CN(C)C(=O)c2cc(NC(=O)C3CC3)ccc2OC[C@@H](C)N(C(=O)c2ccccc2F)C[C@H]1C	-0.7	-2.8	-17.4[16.7 µM]	-0.4	.	.
C[C@H]1CN([C@@H](C)CO)C(=O)c2cccc(NC(=O)Nc3ccc(F)cc3)c2O[C@H]1CN(C)C(=O)Nc1ccc(C(F)(F)F)cc1	2.5	1.3	26.9[16.7 µM]	3.1	.	.
CCc1c(C)nc(SCC(=O)Nc2ccc3c(c2)OCCO3)[nH]c1=O	-2.6	10.0	16.6	.	-5.5	98.8*
O=C(C[C@H]1CC[C@@H]2[C@H](COC[C@H](O)CN2Cc2nccs2)O1)NCc1ccccc1	-1.8	0.2	.	1.1	.	.
CC(/C=N/NC(=O)CSc1ccccn1)=C\c1ccc(C(C)C)cc1	-2.3	-0.3	.	.	9.9	-1.4
CC(=O)NCCNC(=O)c1ccc(CSc2nc3ccccc3s2)cc1	-0.1	2.5	-245.1	-1.2	-1.5	99.2*
NC(=O)c1ccc(NC(=O)COC(=O)/C=C/c2ccc(Br)o2)cc1	-2.4	80.2*	.	-4.4	-0.2	-5.0
CC1(C)Cc2c(c(=S)nc(-c3ccccc3)n2CCN2CCOCC2)CO1	.	.	-85.6	11.6	16.1	97.2*
CCN(CC)CCCn1c2c(c(SCC(=O)Nc3ccc(OC(F)(F)F)cc3)nc1=O)CCC2	-0.7	7.4	11.6	2.1	19.9	-394.5
CC1CCC(C(C)C)C(OC(=O)Cn2c(-c3ccc(F)cc3)[n+](C)c3ccccc32)C1 (stereo unspecified)	7.7	7.4	65.5*	-4.3	5.2	.
